Source: PubChem BioAssay AID1159580 (chemical genetic matrix, 2015)
The whole screen tested about 5,500 compounds, of which about 2,000 (36%) were called active. Not shown: some 18% with an inconclusive outcome. Rule as the data show it: active = normalized growth mostly below about 0.91 (no sharp cut-off); inconclusive = no clear call, values can overlap the other calls; inactive = mostly above about 0.92. The list shows a part of the results.

Experiment: chemical genetic growth profiling, strain panel (AID 1159580);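 also: tested at 20 µM; growth read once vehicle control cultures reached saturation at 30 °C; 1 = growth at the plate median or of vehicle wells; lower values mean less growth of the strain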
Conditions: growth OD

Measured: normalized growth

CC(=O)[C@H]1CCC2C3C[C@H](C)C4=CC(=O)CC[C@]4(C)C3[C@@H](O)C[C@@]21C (some centres undefined)
inactive: S. cerevisiae deletion strains, locus YJR075W, strain HOC1, hits give low values 0.993 | S. cerevisiae deletion strains, locus YKL009W, strain mrt4, hits give low values 0.991 | S. cerevisiae deletion strains, locus YKL068W, hits give low values 0.977 | S. cerevisiae deletion strains, locus YKL085W, strain MDH1 (second series), hits give low values 0.96 | S. cerevisiae deletion strains, locus YKL085W, strain MDH1, hits give low values 0.96 | S. cerevisiae deletion strains, locus YKL160W, strain elf1, hits give low values 0.956 | S. cerevisiae deletion strains, locus YKL190W, strain CNB1, hits give low values 0.989 | S. cerevisiae deletion strains, locus YKR001C, strain vps1, hits give low values 0.998 | S. cerevisiae deletion strains, locus YKR026C, strain gcn3, hits give low values 0.986 | S. cerevisiae deletion strains, locus YKR091W, strain srl3, hits give low values 0.977 | S. cerevisiae deletion strains, locus YLL001W, strain dnm1, hits give low values 0.947 | S. cerevisiae deletion strains, locus YLL026W, hits give low values 0.99 | S. cerevisiae deletion strains, locus YLL041C, strain sdh2, hits give low values 0.983 | S. cerevisiae deletion strains, locus YLR027C, strain aat2, hits give low values 0.996 | S. cerevisiae deletion strains, locus YLR039C, strain RIC1, hits give low values 0.785 | S. cerevisiae deletion strains, locus YLR058C, strain SHM2, hits give low values 0.98 | S. cerevisiae deletion strains, locus YLR102C, strain apc9, hits give low values 0.975 | S. cerevisiae deletion strains, locus YLR113W, strain HOG1, hits give low values 0.993 | S. cerevisiae deletion strains, locus YLR221C, strain rsa3, hits give low values 0.945 | S. cerevisiae deletion strains, locus YLR258W, strain gsy2, hits give low values 0.986 | S. cerevisiae deletion strains, locus YLR262C, strain YPT6 (second series), hits give low values 0.95 | S. cerevisiae deletion strains, locus YLR262C, strain YPT6, hits give low values 0.901 | S. cerevisiae deletion strains, locus YLR268W, strain sec22, hits give low values 0.995 | S. cerevisiae deletion strains, locus YLR320W, strain mms22, hits give low values 0.961 | S. cerevisiae deletion strains, locus YLR330W, strain CHS5, hits give low values 0.988 | S. cerevisiae deletion strains, locus YLR342W, strain FKS1 (second series), hits give low values 0.99 | S. cerevisiae deletion strains, locus YLR342W, strain FKS1, hits give low values 0.972 | S. cerevisiae deletion strains, locus YLR357W, strain rsc2, hits give low values 0.948 | S. cerevisiae deletion strains, locus YLR370C, strain arc18, hits give low values 0.959 | S. cerevisiae deletion strains, locus YLR371W, strain rom2, hits give low values 0.978 | S. cerevisiae deletion strains, locus YLR384C, strain iki3, hits give low values 0.987 | S. cerevisiae deletion strains, locus YLR418C, strain cdc73, hits give low values 0.97 | S. cerevisiae deletion strains, locus YML016C, strain PPZ1, hits give low values 0.994 | S. cerevisiae deletion strains, locus YML032C, strain rad52, hits give low values 1.01 | S. cerevisiae deletion strains, locus YML120C, strain ndi1, hits give low values 0.95 | S. cerevisiae deletion strains, locus YML124C, strain tub3, hits give low values 0.98 | S. cerevisiae deletion strains, locus YMR058W, strain fet3, hits give low values 0.989 | S. cerevisiae deletion strains, locus YMR078C, strain ctf18, hits give low values 0.96 | S. cerevisiae deletion strains, locus YMR125W, strain sto1, hits give low values 0.954 | S. cerevisiae deletion strains, locus YMR129W, hits give low values 0.983 | S. cerevisiae deletion strains, locus YMR205C, strain PFK2, hits give low values 0.938 | S. cerevisiae deletion strains, locus YMR223W, strain ubp8, hits give low values 0.953 | S. cerevisiae deletion strains, locus YMR231W, strain pep5, hits give low values 0.989 | S. cerevisiae deletion strains, locus YMR307W, strain GAS1, hits give low values 1.04 | S. cerevisiae deletion strains, locus YNL067W, strain RPL9B, hits give low values 0.99 | S. cerevisiae deletion strains, locus YNL071W, strain lat1, hits give low values 0.973 | S. cerevisiae deletion strains, locus YNL153C, strain GIM3, hits give low values 0.997 | S. cerevisiae deletion strains, locus YNL183C, strain NPR1, hits give low values 0.931 | S. cerevisiae deletion strains, locus YNL209W, strain ssb2, hits give low values 0.994 | S. cerevisiae deletion strains, locus YNL233W, strain BNI4, hits give low values 1 | S. cerevisiae deletion strains, locus YNL248C, strain rpa49, hits give low values 0.985 | S. cerevisiae deletion strains, locus YNL250W, strain rad50, hits give low values 0.961 | S. cerevisiae deletion strains, locus YNL271C, strain bni1, hits give low values 0.972 | S. cerevisiae deletion strains, locus YNL298W, strain CLA4, hits give low values 0.986 | S. cerevisiae deletion strains, locus YNL307C, strain MCK1, hits give low values 0.976 | S. cerevisiae deletion strains, locus YNL322C, strain KRE1 (second series), hits give low values 0.982 | S. cerevisiae deletion strains, locus YNR049C, strain mso1, hits give low values 0.985 | S. cerevisiae deletion strains, locus YNR052C, strain pop2, hits give low values 0.986 | S. cerevisiae deletion strains, locus YOL006C, strain TOP1, hits give low values 0.931 | S. cerevisiae deletion strains, locus YOL012C, strain htz1 1.85 | S. cerevisiae deletion strains, locus YOL147C, strain pex11, hits give low values 0.986 | S. cerevisiae deletion strains, locus YOR001W, strain rrp6, hits give low values 1.03 | S. cerevisiae deletion strains, locus YOR061W, strain CKA2, hits give low values 0.982 | S. cerevisiae deletion strains, locus YOR069W, strain VPS5, hits give low values 0.991 | S. cerevisiae deletion strains, locus YOR070C, strain gyp1, hits give low values 0.986 | S. cerevisiae deletion strains, locus YOR080W, strain dia2, hits give low values 0.984 | S. cerevisiae deletion strains, locus YOR083W, strain WHI5, hits give low values 0.972 | S. cerevisiae deletion strains, locus YOR106W, strain vam3, hits give low values 0.955 | S. cerevisiae deletion strains, locus YOR136W, strain idh2, hits give low values 1 | S. cerevisiae deletion strains, locus YOR144C, strain elg1, hits give low values 0.992 | S. cerevisiae deletion strains, locus YOR184W, strain ser1, hits give low values 0.962 | S. cerevisiae deletion strains, locus YOR231W, strain MKK1, hits give low values 0.977 | S. cerevisiae deletion strains, locus YOR265W, strain rbl2, hits give low values 0.988 | S. cerevisiae deletion strains, locus YOR270C, strain vph1, hits give low values 0.933 | S. cerevisiae deletion strains, locus YOR290C, strain snf2, hits give low values 0.895 | S. cerevisiae deletion strains, locus YOR316C, strain cot1, hits give low values 0.979 | S. cerevisiae deletion strains, locus YPL051W, strain arl3, hits give low values 0.983 | S. cerevisiae deletion strains, locus YPL055C, strain LGE1, hits give low values 0.991 | S. cerevisiae deletion strains, locus YPL078C, strain atp4, hits give low values 0.96 | S. cerevisiae deletion strains, locus YPL106C, strain sse1, hits give low values 0.968 | S. cerevisiae deletion strains, locus YPL240C, strain hsp82, hits give low values 0.989 | S. cerevisiae deletion strains, locus YPL241C, strain CIN2, hits give low values 0.995 | S. cerevisiae deletion strains, locus YPL256C, strain CLN2, hits give low values 0.983 | S. cerevisiae deletion strains, locus YPR119W, strain clb2, hits give low values 0.978 | S. cerevisiae deletion strains, locus YPR141C, strain kar3, hits give low values 0.961 | S. cerevisiae deletion strains, locus YPR163C, strain tif3, hits give low values 0.987 | S. cerevisiae deletion strains, locus YPR167C, strain met16, hits give low values 0.984 | S. cerevisiae deletion strains, strain wtn01, hits give low values 0.983 | S. cerevisiae strains, strain wild type, hits give low values 0.994
